Measured values reported in the supplement of paper PMC11624193, “Coupling cellular drug-target engagement to downstream pharmacology with CeTEAM” (Nature Communications, 2024).
Structures can show the parent of a compound that is named as a salt. Values without a mark were called inactive.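 Rule for the calls: active = log2 fold change beyond 2 SD from the library mean after excluding viability outliers; inactive = within 2 SD.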

Biological target: PARP1 L713F-nLuc biosensor (HCT116) (UniProt P09874)
Test: PARP1 L713F-nLuc/akaLuc ratio relative to DMSO control (biosensor stabilization) (fold change); higher = more PARP1 biosensor stabilization (target engagement / stabilizer), active = hit call of the paper
Conditions: 24 h
[1] = stock concentration (mM; final µM = stock mM x 1): 2
[2] = stock concentration (mM; final µM = stock mM x 1): 9
[3] = stock concentration (mM; final µM = stock mM x 1): 10

Sequence of PARP1 L713F-nLuc biosensor (HCT116) (P09874 whole entry L713F, looked up): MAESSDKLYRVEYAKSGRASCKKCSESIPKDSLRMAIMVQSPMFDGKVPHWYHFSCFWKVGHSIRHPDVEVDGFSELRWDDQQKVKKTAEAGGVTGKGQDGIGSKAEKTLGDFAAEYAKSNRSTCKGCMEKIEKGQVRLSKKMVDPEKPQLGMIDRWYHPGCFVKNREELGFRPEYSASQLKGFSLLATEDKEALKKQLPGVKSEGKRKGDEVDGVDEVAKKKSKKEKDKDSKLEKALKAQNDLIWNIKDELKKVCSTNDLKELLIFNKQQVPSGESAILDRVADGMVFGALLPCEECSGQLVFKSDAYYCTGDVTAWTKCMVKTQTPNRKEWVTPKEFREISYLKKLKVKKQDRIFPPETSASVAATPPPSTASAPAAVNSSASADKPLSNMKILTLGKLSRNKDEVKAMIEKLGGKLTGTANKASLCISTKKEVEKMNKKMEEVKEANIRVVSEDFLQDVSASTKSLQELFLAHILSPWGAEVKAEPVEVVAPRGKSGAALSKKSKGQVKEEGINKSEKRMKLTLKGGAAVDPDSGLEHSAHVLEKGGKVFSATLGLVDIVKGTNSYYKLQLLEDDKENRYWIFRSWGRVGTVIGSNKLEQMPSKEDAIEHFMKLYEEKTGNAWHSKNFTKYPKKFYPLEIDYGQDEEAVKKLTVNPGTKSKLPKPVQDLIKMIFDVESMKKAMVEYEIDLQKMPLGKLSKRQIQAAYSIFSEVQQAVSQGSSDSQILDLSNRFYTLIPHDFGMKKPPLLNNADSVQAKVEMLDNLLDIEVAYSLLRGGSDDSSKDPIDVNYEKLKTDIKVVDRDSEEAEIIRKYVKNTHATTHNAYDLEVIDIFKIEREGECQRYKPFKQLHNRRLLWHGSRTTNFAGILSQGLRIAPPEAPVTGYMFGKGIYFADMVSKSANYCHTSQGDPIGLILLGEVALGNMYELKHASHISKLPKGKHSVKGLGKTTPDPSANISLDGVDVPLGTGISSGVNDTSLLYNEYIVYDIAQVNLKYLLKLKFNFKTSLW

CN(C)c1ccc(-c2nc3ncc(Cl)c(N4CCN(CC(=O)Nc5nccs5)CC4)c3[nH]2)cc1
PARP1 L713F-nLuc/akaLuc ratio [1]: 0.845

Cn1cc(C[C@@H](N)C(=O)O)c2ccccc21 [Indoximod (NLG-8189?]
PARP1 L713F-nLuc/akaLuc ratio [1]: 0.857

Cn1cc(-c2cnn3c(N)c(Br)c([C@@H]4CCCNC4)nc23)cn1
PARP1 L713F-nLuc/akaLuc ratio [1]: 2.66

Cc1nn(C)c(COc2ccc(N3CCN(S(=O)(=O)N(C)C)CC3)cc2)c1-c1cccc2c(CCCOc3cccc4ccccc34)c(C(=O)O)n(CCN3CCOCC3)c12
PARP1 L713F-nLuc/akaLuc ratio [1]: 1.04

C=CC(=O)Nc1cc2c(Nc3ccc(F)c(Cl)c3)ncnc2cc1OCCCN1CCOCC1 [Canertinib (CI-1033)]
PARP1 L713F-nLuc/akaLuc ratio [1]: 1.01

Cn1cc(-c2ccc(F)c(C(F)(F)F)c2)nc1C1CCN(c2ncnc3[nH]ncc23)CC1
PARP1 L713F-nLuc/akaLuc ratio [1]: 0.945

CC(C)Cn1cnc2c(N)nc3ccccc3c21 [Imiquimod]
PARP1 L713F-nLuc/akaLuc ratio [1]: 1.02

CCc1cc(O)c(F)cc1-c1ccc2c(-c3nc4c([nH]3)CN(C3CCN(C)CC3)CC4)n[nH]c2c1 [JAK-IN-5 (hydrochloride)]
PARP1 L713F-nLuc/akaLuc ratio [1]: 0.581

N[C@@H]1[C@@H](O)[C@H](O[C@@H]2O[C@H](CO)[C@@H](O)[C@H](O)[C@H]2N)[C@@H](CO)O[C@H]1O [Chitosan oligosaccharide]
PARP1 L713F-nLuc/akaLuc ratio [2]: 0.65

COc1cc2/c(=N/c3ccc(Br)cc3F)nc[nH]c2cc1OCC1CCN(C)CC1 [Vandetanib (ZD6474)]
PARP1 L713F-nLuc/akaLuc ratio [1]: 0.748

CCc1c(N(CC)C2CCOCC2)cc2oc(C3CCN(C(C)C)CC3)cc2c1C(=O)NCc1c(C)cc(C)[nH]c1=O
PARP1 L713F-nLuc/akaLuc ratio [1]: 0.847

CCN(c1cc(-c2ccc(CN3CCOCC3)cc2)cc(C(=O)NCc2c(C)cc(C)[nH]c2=O)c1C)C1CCOCC1 [Tazemetostat (EPZ-6438)]
PARP1 L713F-nLuc/akaLuc ratio [1]: 1.21

CCC(C)n1ncn(-c2ccc(N3CCN(c4ccc(OCC5COC(Cn6cncn6)(c6ccc(Cl)cc6Cl)O5)cc4)CC3)cc2)c1=O (stereo not given) [Itraconazole]
PARP1 L713F-nLuc/akaLuc ratio [1]: 0.872

CCn1cc(C(=O)O)c(=O)c2cc(F)c(N3CCNCC3)nc21 [Enoxacin (hydrate)]
PARP1 L713F-nLuc/akaLuc ratio [2]: 0.596

COc1cc2c(N3CCN(C(=O)Nc4ccc(OC(C)C)cc4)CC3)ncnc2cc1OCCCN1CCCCC1 [Tandutinib (MLN518)]
PARP1 L713F-nLuc/akaLuc ratio [1]: 1.73

CNC(=O)c1ccc(-c2cnc3ncc(Cc4ccc5ncccc5c4)n3n2)cc1F
PARP1 L713F-nLuc/akaLuc ratio [1]: 0.95

O=C(O)CNC(=O)c1nc(Cl)c2ccccc2c1O
PARP1 L713F-nLuc/akaLuc ratio [3]: 0.618

Cn1cccc1/C=C1\C(=O)NC(=O)c2ccccc21
PARP1 L713F-nLuc/akaLuc ratio [3]: 3.34 (active)

COc1ccc(C(=C2C(=O)Nc3ccccc32)c2ccc(OC)cc2)cc1
PARP1 L713F-nLuc/akaLuc ratio [3]: 0.833

CC(C)(C)c1cc(NC(=O)Nc2ccc(-c3cn4c(n3)sc3cc(OCCN5CCOCC5)ccc34)cc2)no1 [Quizartinib (AC220)]
PARP1 L713F-nLuc/akaLuc ratio [3]: 0.802

CCC1=C[C@@H]2CN(C1)Cc1c([nH]c3ccccc13)[C@@](C(=O)OC)(c1cc3c(cc1OC)N(C)[C@H]1[C@@](O)(C(=O)OC)[C@H](OC(C)=O)[C@]4(CC)C=CCN5CC[C@]31[C@@H]54)C2 [Vinorelbine Tartrate]
PARP1 L713F-nLuc/akaLuc ratio [3]: 0.576

N#Cc1c(-c2ccccc2)cc(-c2cc(Br)ccc2O)[nH]c1=O
PARP1 L713F-nLuc/akaLuc ratio [3]: 0.708

N#Cc1cc(F)cc(Oc2ccc3c(c2C(F)F)[C@@H](O)C(F)(F)S3(=O)=O)c1
PARP1 L713F-nLuc/akaLuc ratio [3]: 1.92

O=C(O)[C@]1(Cc2cccc(Nc3nccs3)n2)CC[C@@H](Oc2cccc(Cl)c2F)CC1
PARP1 L713F-nLuc/akaLuc ratio [3]: 1.05

COc1ccc2c(=O)c(-c3ccccc3)coc2c1 [7-Methoxyisoflavone]
PARP1 L713F-nLuc/akaLuc ratio [3]: 0.63

COc1cc(OC2CCN(C)CC2)ccc1Nc1ncc2c(n1)n(C1CCCC1)c(=O)n2C
PARP1 L713F-nLuc/akaLuc ratio [3]: 1.18

NC(=O)[C@@H]1CCCc2c1[nH]c1ccc(Cl)cc21 [(R)-Selisistat]
PARP1 L713F-nLuc/akaLuc ratio [3]: 0.592

O=C(/C=C/c1ccc(O)c(O)c1)c1ccc(O[C@@H]2O[C@H](CO)[C@@H](O)[C@H](O)[C@H]2O)c(O)c1O [Marein]
PARP1 L713F-nLuc/akaLuc ratio [3]: 0.984

CN(Cc1cnc2nc(N)nc(N)c2n1)c1ccc(C(=O)N[C@@H](CCC(=O)O)C(=O)O)cc1 [Methotrexate]
PARP1 L713F-nLuc/akaLuc ratio [3]: 0.755

Cc1cn(-c2cc(NC(=O)c3ccc(C)c(Nc4nccc(-c5cccnc5)n4)c3)cc(C(F)(F)F)c2)cn1 [Nilotinib (AMN-107)]
PARP1 L713F-nLuc/akaLuc ratio [3]: 0.959
